Inconclusive results are not listed. Unmarked numbers belong to inactive results. Activity calls are given as the source filed them. The call rests on the fitted dose curve; in most records, active means well fitted inhibition curve with a large enough effect; inconclusive means small, poorly fitted or top-dose-only effect; inactive means flat fitted curve, though single readings scatter. Bridge positions count the residues as written; N and C are the ends. Square brackets hold non-standard residues; d marks the D form. Peptide text beside a SMILES is read from it. * marks the point of attachment. Octanoyl(6-Me) = CCC(C)CCCCC(=O)*; Dab = NCC[CH](N)C(=O)O
Target: Glutathione peroxidase 1 (Homo sapiens) (UniProt P07203)
Experiment: Primary qHTS Assay for Inhibitors of Recombinant Selenoprotein Glutathione Peroxidase 1 (GPX1) (AID 1845191); further: nearly all actives have a fitted effect of over 65% in size
Conditions: recombinant GPX1, GR-coupled NADPH fluorescence, 15 min; series mostly up to 48.8 µM; activity, negative = inhibition: at the top concentration
Description: Assay Provider: Elias S.J. Arner MD PhD.
Department of Medical Biochemistry and Biophysics
Karolinska Institutet, Solna, Stockholm, Sweden
Selenoprotein glutathione peroxidases (GPX), like the ubiquitously expressed GPX1 and the ferroptosis modulator GPX4, enact their antioxidant activities by reducing hydroperoxides using glutathione. […] GPX1 and GPX4 inhibitors have thus shown promise as anti-cancer agents. Existing inhibitors are often promiscuous, or modulate GPX activity only indirectly, so novel direct inhibitors identified through screening against GPX1 and GPX4 could be valuable. Here, we developed optimized glutathione reductase (GR)-coupled GPX assays for the biochemical high-throughput screen (HTS) of almost 12,000 compounds with known mechanisms of action. Initial hits were triaged using a GR counter-screen, assessed for isoform specificity using a separate GPX2 assay, and were assessed for general selenocysteine-targeting activity using a thioredoxin reductase (TXNRD1) assay. With this suite of assays, we identified novel GPX1/GPX2- and GPX4-specific inhibitors and can here present a validated pipeline for future discovery research for selenoprotein-targeting agents.
SEQUENCE No. (e.g., 1, 2, 3, etc.); […] (e.g., Cells, Incubation, Reagent, etc.); VALUE; DESCRIPTION.
1; Reagent 1; 3 uL; GPx1 enzyme or no enzyme control in 1536-well, black, solid Greiner assay plate.
2; Compound; 25 nL; Kalypsis pin tool (Wako USA) equipped with a 1536-well pin head.
3; Incubation; 30 min; room temperature.
4; Reagent 2; 1 uL; 10 nM GPX1, 1 mM GSH, 0.5 mM CHP, 0.5 mM NADPH, 100 nM GR, 0.01% BSA substrate
5; Detection; Fluorescence; ViewLux microplate reader, excitation 340 nm and emission 450 nm.
6; Incubation; 15 min; room temperature.
7; Detection; Fluorescence; ViewLux microplate reader, excitation 340 nm and emission 450 nm.
NOTES (numbers refer to Sequence numbers above)
1. 3 uL of 16.66 nM GPX1 and 0.016% BSA in assay buffer (50 mM Tris-HCl, 2 mM EDTA (pH 7.5), 150 mM NaCl) was added to columns 3-48 of 1536-well assay plates using a BioRAPTR Flying Reagent Dispenser (Let's Go Robotics (LGR), Carlsbad, CA). A no-enzyme control (0.01% BSA in TES assay buffer) was added to columns 1-2.
2. 25 nL of test compounds and DMSO controls were added to each well with a pin tool (Kalypsys).
3. The assay plates were incubated for 30 minutes at room temperature.
4. 1 uL of master mix (500 nM glutathione reductase (GR), 5 mM reduced glutathione (GSH), 2.5 mM NADPH in assay buffer) was added. 1 uL of cumene hydroperoxide (CHP) ([2.5 mM] in 50% EtOH) was then added within 5 minutes to initiate the reaction. Final concentrations were: 10 nM GPX1, 1 mM GSH, 0.5 mM CHP, 0.5 mM NADPH, 100 nM GR, 0.01% BSA.
5. Initial fluorescence readout (t=0) at 340/450 nm was measured using a ViewLux multimodal detector (PerkinElmer, Waltham, MA).
7. Endpoint fluorescence readout (t=15) at 340/450 nm was measured 15 min after room temperature incubation.
Potency means the concentration at half of the fitted maximal effect.

Sequence of Glutathione peroxidase 1 (Homo sapiens) (P07203 whole entry, looked up): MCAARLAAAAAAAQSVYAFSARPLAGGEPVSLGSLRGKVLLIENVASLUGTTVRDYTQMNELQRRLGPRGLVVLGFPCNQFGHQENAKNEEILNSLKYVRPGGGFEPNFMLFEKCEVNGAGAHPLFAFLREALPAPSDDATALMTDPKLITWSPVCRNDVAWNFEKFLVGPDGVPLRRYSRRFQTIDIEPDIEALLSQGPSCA

SMILES	activity, negative = inhibition	outcome	Potency
CO[C@@H]1[C@@H](O[C@@H]2O[C@H](C)[C@@H](O[C@H]3C[C@@](C)(O)[C@H](O)[C@H](C)O3)[C@H](N(C)C)[C@H]2O)[C@@H](CC=O)C[C@@H](C)[C@@H](O[C@H]2CC[C@H](N(C)C)[C@@H](C)O2)/C=C/C=C/C[C@H](C)OC(=O)C[C@H]1O	-14%		
CCN(C(=O)CO)[C@H]1CN(C(=Nc2cccc(OC(F)F)c2)NC#N)N=C1c1ccc(Cl)c(Cl)c1	-21.8%		
CC(C)OC(=O)CCC/C=C\C[C@@H]1[C@@H](CC[C@@H](O)CCc2ccccc2)[C@H](O)C[C@@H]1O		inactive [at 9.52 µM]	
Cc1ccc2c(c1)-c1nc(-c3ccc(Cl)cc3)cc(-c3coc4ccccc4c3=O)c1CO2	-7.89%		
CCCC1CC(C(=O)NC(C(C)Cl)C2OC(SC)C(OP(=O)(O)O)C(O)C2O)N(C)C1 (stereo not given)	1.35% [at 27.7 µM]		
CCC(=O)O[C@]1(C(=O)COC(C)=O)CC[C@H]2[C@@H]3CCC4=CC(=O)CC[C@]4(C)[C@H]3[C@@H](O)C[C@@]21C	2.58%		
Cc1cc(C#N)cc(C)c1Oc1nc(Nc2ccc(C#N)cc2)nc(N)c1Br		inactive	
CC(C)C(=O)OCC(=O)[C@@]12OC(C3CCCCC3)O[C@@H]1C[C@H]1[C@@H]3CCC4=CC(=O)C=C[C@]4(C)[C@H]3[C@@H](O)C[C@@]12C (stereo not given in full)	2.12%		
OC[C@H]1O[C@@H](c2ccc(F)c(Cc3cc4ccccc4s3)c2)[C@H](O)[C@@H](O)[C@@H]1O	-17.7%		
C=CCN1CC[C@]23c4c5ccc(O)c4O[C@H]2[C@@H](OCCOCCOCCOCCOCCOCCOCCOC)CC[C@@]3(O)[C@H]1C5	0.708%		
C=C(NC(=O)C(=C)NC(=O)c1csc(C2=N[C@H]3c4csc(n4)[C@H]4NC(=O)c5csc(n5)[C@H]([C@@](C)(O)[C@@H](C)O)NC(=O)[C@H]5CSC(=N5)C(=CC)NC(=O)[C@H]([C@@H](C)O)NC(=O)c5csc(n5)[C@]3(CC2)NC(=O)[C@H](C)NC(=O)C(=C)NC(=O)[C@H](C)NC(=O)[C@H](C(C)CC)N[C@@H]2C=Cc3c([C@H](C)O)cc(nc3[C@H]2O)C(=O)O[C@@H]4C)n1)C(N)=O (stereo not given in full)	-18.4%		
COc1cccc(N2CCN(C(=O)Cn3ncc4c3-c3ccccc3OC4)CC2)c1	-10.3%		
CC1=CC(O)CC(C)(C)C1/C=C/C(C)=C/C=C/C(C)=C/C=C/C=C(C)/C=C/C=C(C)/C=C/C1=C(C)CC(O)CC1(C)C (stereo not given)	-0.686%		
COC(=O)N[C@H](C(=O)N1CC2(CC2)C[C@H]1c1ncc(-c2ccc3c(c2)C(F)(F)c2cc(-c4ccc5nc([C@@H]6[C@H]7CC[C@H](C7)N6C(=O)[C@@H](NC(=O)OC)C(C)C)[nH]c5c4)ccc2-3)[nH]1)C(C)C			inactive
COc1ccc2c(O[C@H]3CC4C(=O)N(C)CCCC/C=C\[C@@H]5C[C@@]5(C(=O)NS(=O)(=O)C5CC5)NC(=O)[C@@H]4C3)cc(-c3nc(C(C)C)cs3)nc2c1C (stereo not given in full)	-2.81%		
O=C(O[C@H]1C[N+]2(CCCOc3ccccc3)CCC1CC2)C(O)(c1cccs1)c1cccs1		inactive	
C=C1CC[C@H](O)C/C1=C\C=C1/CCC[C@]2(C)[C@@H]([C@H](C)CC[C@H](O)C(C)(C)O)CC[C@@H]12	-25.6%		
C[C@H]1O[C@]2(CS1)CN1CCC2CC1	-6.38%		
CCC(C)CCCCC(=O)NC(CCN)C(=O)NC(C(=O)NC(CCN)C(=O)NC1CCNC(=O)C(C(C)O)NC(=O)C(CCN)NC(=O)C(CCN)NC(=O)C(CC(C)C)NC(=O)C(Cc2ccccc2)NC(=O)C(CCN)NC1=O)C(C)O (stereo not given) ({Octanoyl(6-Me)}-[Dab]T[Dab][Dab][Dab]FL[Dab][Dab]T; lactam 4-C; configuration not given here)	4.73% [at 27.7 µM]		
CNC(=O)c1ccccc1Oc1nc(Nc2cc(OC)c(OC)c(OC)c2)ncc1Br	1.56%		

SMILES	activity, negative = inhibition	outcome	Potency
COc1ccc(OC)c(N2C(=O)C(Cl)=C(N3CCCCC3)C2=O)c1	-1.17%		
NS(=O)(=O)c1ccc(-n2nc(C(F)(F)F)cc2-c2ccc(F)cc2)cc1		inactive	
COc1ccccc1Nc1nc(-c2sc(NC(C)=O)nc2C)cs1			20.2 µM (active)
C[C@H]1C[C@H]2[C@H]3CCC4=CC(=O)C=C[C@]4(C)[C@@]3(F)[C@@H](O)C[C@]2(C)[C@@]1(OC(=O)c1ccccc1)C(=O)CO		inactive	
COc1cccc(-n2c(=O)[nH]c3cc(Cl)n(-c4ccc(-c5cccc(OC)c5O)cc4)c3c2=O)c1	-14.3%		
CCCCC(CC)COC(=O)c1ccc(Nc2nc(Nc3ccc(C(=O)OCC(CC)CCCC)cc3)nc(Nc3ccc(C(=O)OCC(CC)CCCC)cc3)n2)cc1 (stereo not given)	4.21%		
CCc1c(C(=O)Nc2cc(S(=O)(=O)N(CC)CC)ccc2O)[nH]c(C)c1C(C)=O	-26.4%		
Cc1cccc(O)c1		inactive	
O=C1NC(=O)/C(=C/c2ccc3c(c2)OCO3)S1	-14%		
CCN1CCN(C2(C(=O)NCCc3ccccc3)Cc3ccccc3C2)CC1	-19%		
Nc1ccccc1NC(=O)CCCCCCC(=O)Nc1ccccc1		inactive	
CCN(CC)CCS(=O)(=O)[C@@H]1CCN2C(=O)c3coc(n3)CC(=O)C[C@H](O)/C=C(C)/C=C/CNC(=O)/C=C/[C@@H](C)[C@@H](C(C)C)OC(=O)[C@@H]12	-27%		
NC(=O)C1CCCN1C(=O)C(Cc1cnc[nH]1)NC(=O)C1CCC(=O)N1 (stereo not given)	-10.5%		
CCC(=O)O[C@]1(C(=O)COC(C)=O)CC[C@H]2[C@@H]3C[C@H](C)C4=CC(=O)C=C[C@]4(C)[C@H]3[C@@H](O)C[C@@]21C	-20.6%		
O=C(CCl)Nc1ccc(S(=O)(=O)c2ccc(NC(=O)CCl)cc2)cc1	-2.14%		
C=C1/C(=C/C=C2\CCC[C@]3(C)[C@@H]([C@H](C)CCCC(O)(C(F)(F)F)C(F)(F)F)CC[C@@H]23)C[C@@H](O)C[C@@H]1O	-22.8%		
COC(=O)CCSC/C=C(\C)CCn1cc(CCc2ccc(-c3ccccc3)cc2)nn1	-1.95%		
CS(=O)(=O)n1cc2c(n1)CN([C@H]1CO[C@H](c3cc(F)ccc3F)[C@@H](N)C1)C2	-20.6%		
COc1ccc(C[C@H](NC(=O)[C@H](C)NC(=O)CN2CCOCC2)C(=O)N[C@@H](Cc2ccccc2)C(=O)[C@@]2(C)CO2)cc1		inactive	
O=C(Cn1c(=O)oc2cc(S(=O)(=O)N3CCCCC3)ccc21)NCc1ccc(Cl)cc1		inactive	
